Measurements taken from PubChem BioAssay AID1159580 (chemical genetic matrix, 2015).
Among all 5,500 compounds or so, about 2,000 (36%) were called active. Inconclusive results (about 18%) are left out. Cut-off read from the data, not from the text of the source: active = normalized growth mostly below about 0.91 (no sharp cut-off); inconclusive = no clear call, values can overlap the other calls; inactive = mostly above about 0.92. The list shows a part of the results.

Assay: chemical genetic growth profiling, strain panel (AID 1159580);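 note: tested at 20 µM; growth read once vehicle control cultures reached saturation at 30 °C; 1 = growth at the plate median or of vehicle wells; lower values mean less growth of the strain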
Details: growth OD
[1] = S. cerevisiae deletion strains, locus YAL013W, strain DEP1, hits give low values
[2] = S. cerevisiae deletion strains, locus YBR229C, strain ROT2, hits give low values
[3] = S. cerevisiae deletion strains, locus YDL101C, strain DUN1, hits give low values
[4] = S. cerevisiae deletion strains, locus YDR150W, strain NUM1, hits give low values
[5] = S. cerevisiae deletion strains, locus YEL061C, strain CIN8, hits give low values
[6] = S. cerevisiae deletion strains, locus YGR078C, strain PAC10, hits give low values
[7] = S. cerevisiae deletion strains, locus YGR229C, strain SMI1, hits give low values
[8] = S. cerevisiae deletion strains, locus YHR030C, strain SLT2, hits give low values
[9] = S. cerevisiae deletion strains, locus YHR087W, strain rtc3, hits give low values
[10] = S. cerevisiae deletion strains, locus YJL187C, strain SWE1, hits give low values
[11] = S. cerevisiae deletion strains, locus YJR043C, strain POL32, hits give low values
[12] = S. cerevisiae deletion strains, locus YJR075W, strain HOC1, hits give low values
[13] = S. cerevisiae deletion strains, locus YLR039C, strain RIC1, hits give low values
[14] = S. cerevisiae deletion strains, locus YLR058C, strain SHM2 (second series), hits give low values
[15] = S. cerevisiae deletion strains, locus YLR085C, strain ARP6, hits give low values
[16] = S. cerevisiae deletion strains, locus YLR262C, strain YPT6, hits give low values
[17] = S. cerevisiae deletion strains, locus YML094W, strain GIM5, hits give low values
[18] = S. cerevisiae deletion strains, locus YMR219W, strain ESC1, hits give low values
[19] = S. cerevisiae deletion strains, locus YMR263W, strain SAP30, hits give low values
[20] = S. cerevisiae deletion strains, locus YNL153C, strain GIM3, hits give low values
[21] = S. cerevisiae deletion strains, locus YNL298W, strain CLA4 (second series), hits give low values
[22] = S. cerevisiae deletion strains, locus YNL322C, strain KRE1, hits give low values
[23] = S. cerevisiae deletion strains, locus YNR030W, strain Alg12, hits give low values
[24] = S. cerevisiae deletion strains, locus YPL055C, strain LGE1, hits give low values
[25] = S. cerevisiae deletion strains, locus YPL241C, strain CIN2, hits give low values
[26] = S. cerevisiae deletion strains, locus YPR135W, strain CTF4, hits give low values
[27] = S. cerevisiae deletion strains, locus YNL128W, strain TEP1, hits give low values

Measured: normalized growth

CC(C)(C)c1cc(C(=O)NN)n[nH]1
inactive: [1] 1.01 | [2] 1.01 | [3] 0.973 | [4] 0.995 | [5] 1.01 | [6] 0.996 | [7] 1 | [8] 1.06 | [9] 1 | [10] 0.988 | [11] 0.997 | [12] 0.979 | [13] 1.08 | [14] 0.995 | [15] 1.15 | [16] 1.04 | [17] 1.04 | [18] 1 | [19] 0.984 | S. cerevisiae deletion strains, locus YMR307W, strain GAS1, hits give low values 1 | [20] 0.991 | [21] 1.01 | [22] 0.997 | [23] 1 | S. cerevisiae deletion strains, locus YOL006C, strain TOP1, hits give low values 1.09 | [24] 1.04 | [25] 0.953 | [26] 1.21 | S. cerevisiae strains, strain wild type, hits give low values 1.01

Cc1cccc(NC(=O)c2ccccc2)c1
inactive: [1] 0.961 | [2] 0.958 | [3] 0.991 | [4] 0.974 | [5] 0.945 | [6] 0.951 | [7] 0.977 | [8] 0.827 | [9] 0.937 | [10] 0.946 | [11] 0.952 | [12] 0.913 | S. cerevisiae deletion strains, locus YKL190W, strain CNB1, hits give low values 0.988 | [13] 0.809 | [14] 0.981 | [15] 0.897 | [16] 0.854 | [17] 0.924 | [18] 0.967 | [19] 0.973 | [27] 0.992 | [20] 0.973 | [21] 0.887 | [22] 0.98 | [23] 0.951 | [24] 0.971 | [25] 0.91 | [26] 0.798

O=c1cc(-c2ccccc2)[nH]c2nc(Cl)ccc12
inactive: S. cerevisiae deletion strains, locus YAL040C, strain CLN3, hits give low values 0.964 | S. cerevisiae deletion strains, locus YCL061C, strain MRC1 (second series), hits give low values 1 | [4] 1.01 | S. cerevisiae deletion strains, locus YDR363W, strain ESC2, hits give low values 0.979 | S. cerevisiae deletion strains, locus YER002W, strain NOP16, hits give low values 1.03 | [27] 0.962 | S. cerevisiae deletion strains, locus YNL175C, strain NOP13, hits give low values 0.989 | S. cerevisiae deletion strains, locus YNL197C, strain WHI3, hits give low values 1.01 | S. cerevisiae deletion strains, locus YNL224C, strain SQS1, hits give low values 0.977 | S. cerevisiae deletion strains, locus YOR083W, strain WHI5 (second series), hits give low values 0.989 | [24] 0.997 | [25] 1

Cc1oc(C(C)(C)C)cc1-c1cc(NC(=O)c2ccccc2)n[nH]1
inactive: S. cerevisiae deletion strains, locus YAR019C, strain CDC15, hits give low values 0.965 | S. cerevisiae deletion strains, locus YBL105C, strain PKC1, hits give low values 0.98 | S. cerevisiae deletion strains, locus YBR135W, strain CKS1, hits give low values 0.974 | S. cerevisiae deletion strains, locus YBR136W, strain MEC1, hits give low values 0.975 | S. cerevisiae deletion strains, locus YBR160W, strain CDC28, hits give low values 0.97 | S. cerevisiae deletion strains, locus YDL017W, strain CDC7, hits give low values 0.99 | S. cerevisiae deletion strains, locus YDL028C, strain MPS1, hits give low values 0.948 | [3] 0.994 | S. cerevisiae deletion strains, locus YDL108W, strain KIN28, hits give low values 0.972 | S. cerevisiae deletion strains, locus YDL132W, strain cdc53, hits give low values 0.993 | S. cerevisiae deletion strains, locus YDL214C, strain PRR2, hits give low values 0.913 | S. cerevisiae deletion strains, locus YDR052C, strain DBF4, hits give low values 0.984 | S. cerevisiae deletion strains, locus YDR054C, strain cdc34, hits give low values 0.966 | S. cerevisiae deletion strains, locus YDR226W, strain ADK1, hits give low values 0.962 | S. cerevisiae deletion strains, locus YDR477W, strain SNF1, hits give low values 0.924 | S. cerevisiae deletion strains, locus YER123W, strain YCK3, hits give low values 0.885 | S. cerevisiae deletion strains, locus YER133W, strain GLC7, hits give low values 0.957 | S. cerevisiae deletion strains, locus YFL009W, strain cdc4, hits give low values 0.951 | S. cerevisiae deletion strains, locus YFL029C, strain CAK1, hits give low values 0.962 | S. cerevisiae deletion strains, locus YFR003C, strain YPI1, hits give low values 0.988 | S. cerevisiae deletion strains, locus YFR019W, strain FAB1, hits give low values 0.921 | S. cerevisiae deletion strains, locus YFR028C, strain CDC14, hits give low values 0.961 | S. cerevisiae deletion strains, locus YGR040W, strain KSS1, hits give low values 0.94 | S. cerevisiae deletion strains, locus YGR052W, strain FMP48, hits give low values 0.93 | S. cerevisiae deletion strains, locus YGR092W, strain DBF2, hits give low values 0.743 | S. cerevisiae deletion strains, locus YHR079C, strain IRE1, hits give low values 0.695 | S. cerevisiae deletion strains, locus YHR082C, strain KSP1, hits give low values 0.81 | S. cerevisiae deletion strains, locus YHR205W, strain SCH9, hits give low values 0.849 | S. cerevisiae deletion strains, locus YIL147C, strain SLN1, hits give low values 0.966 | S. cerevisiae deletion strains, locus YJL095W, strain BCK1, hits give low values 0.822 | S. cerevisiae deletion strains, locus YJL128C, strain PBS2, hits give low values 0.908 | S. cerevisiae deletion strains, locus YJL157C, strain FAR1, hits give low values 0.909 | S. cerevisiae deletion strains, locus YJR016C, strain ILV3, hits give low values 0.981 | S. cerevisiae deletion strains, locus YJR066W, strain TOR1 (second series), hits give low values 0.883 | S. cerevisiae deletion strains, locus YJR066W, strain TOR1, hits give low values 0.798 | S. cerevisiae deletion strains, locus YKL048C, strain ELM1, hits give low values 0.943 | S. cerevisiae deletion strains, locus YKL067W, strain YNK1, hits give low values 0.899 | S. cerevisiae deletion strains, locus YKL101W, strain HSL1, hits give low values 0.878 | S. cerevisiae deletion strains, locus YKL193C, strain SDS22, hits give low values 0.98 | S. cerevisiae deletion strains, locus YKL203C, strain TOR2, hits give low values 1.01 | S. cerevisiae deletion strains, locus YLR133W, strain CKI1, hits give low values 0.911 | S. cerevisiae deletion strains, locus YLR403W, strain SFP1, hits give low values 0.925 | S. cerevisiae deletion strains, locus YML070W, strain DAK1, hits give low values 0.872 | S. cerevisiae deletion strains, locus YMR001C, strain CDC5, hits give low values 0.95 | S. cerevisiae deletion strains, locus YMR205C, strain PFK2 (second series), hits give low values 0.922 | S. cerevisiae deletion strains, locus YMR277W, strain FCP1, hits give low values 0.95 | S. cerevisiae deletion strains, locus YNL006W, strain LST8, hits give low values 0.962 | S. cerevisiae deletion strains, locus YNL020C, strain ARK1, hits give low values 0.903 | S. cerevisiae deletion strains, locus YNL161W, strain CBK1, hits give low values 0.976 | S. cerevisiae deletion strains, locus YNL183C, strain NPR1, hits give low values 0.963 | S. cerevisiae deletion strains, locus YNL207W, strain RIO2, hits give low values 0.969 | S. cerevisiae deletion strains, locus YNL222W, strain SSU72, hits give low values 0.969 | S. cerevisiae deletion strains, locus YNL307C, strain MCK1 (second series), hits give low values 0.876 | S. cerevisiae deletion strains, locus YOL078W, strain AVO1, hits give low values 0.981 | S. cerevisiae deletion strains, locus YOL136C, strain PFK27, hits give low values 0.866 | S. cerevisiae deletion strains, locus YOR061W, strain CKA2, hits give low values 0.91 | S. cerevisiae deletion strains, locus YOR119C, strain RIO1, hits give low values 0.928 | S. cerevisiae deletion strains, locus YOR231W, strain MKK1, hits give low values 0.791 | S. cerevisiae deletion strains, locus YOR329C, strain SCD5, hits give low values 0.981 | S. cerevisiae deletion strains, locus YPL031C, strain PHO85, hits give low values 0.908 | S. cerevisiae deletion strains, locus YPL153C, strain RAD53, hits give low values 0.877 | S. cerevisiae deletion strains, locus YPL204W, strain HRR25, hits give low values 0.883 | S. cerevisiae deletion strains, locus YPL209C, strain IPL1, hits give low values 0.972 | S. cerevisiae deletion strains, locus YPR025C, strain CCL1, hits give low values 0.979 | S. cerevisiae deletion strains, locus YPR106W, strain ISR1, hits give low values 0.969 | S. cerevisiae deletion strains, locus YPR111W, strain DBF20, hits give low values 0.935 | S. cerevisiae deletion strains, strain NNK1, hits give low values 0.951 | S. cerevisiae deletion strains, strain TSCII, hits give low values 0.958
active: [8] 0.611 | S. cerevisiae deletion strains, locus YLR113W, strain HOG1, hits give low values 0.778 | S. cerevisiae deletion strains, locus YPL256C, strain CLN2, hits give low values 0.844
